Experimental data as given in PubChem BioAssay (NCATS).
Results filed as inconclusive are left out. Active and inactive are the calls of the source. The call rests on the fitted dose curve; in most records, active means well fitted curve in either direction with a large enough effect (not every such curve was filed as active); inconclusive means small, poorly fitted or top-dose-only effect, or another doubt; inactive means flat fitted curve, though single readings scatter.

Each compound was assayed against Mitogen-activated protein kinase 10 (Mus musculus) (UniProt Q61831) (assay: JNK3 AlphaScreen Assay (AID 530;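 further: kinase came from lysate of stimulated human HepG2 cells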)). Conditions: JNK3 lysate, c-Jun phosphorylation; series mostly up to 57.1 µM; activity change, negative = inhibition: at the top concentration.
Method in brief: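 Phosphorylation of biotinylated GST-cJun(1-79) at Ser73 is measured by AlphaScreen proximity luminescence. Enzyme is JNK3 in HepG2 lysates activated with interleukin-1beta and tumor necrosis factor alpha; ATP is 10 uM final.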
On the % scale 0 is the no-effect control and ±100 the full control effect.

Activity change, negative = inhibition, inactive:
COCCn1c(=O)cnc2cnc(OCc3ccccc3)nc21 -3%
COc1ccc(NC(=O)N2CC3(CCN(C(=O)c4cccc(F)c4)CC3)C2)cc1 -8.3%
COc1ccc(C(=O)N2CCC[C@@]3(CCN(Cc4ccccc4OC)C3)C2)cc1 1.35%
Cc1nc2cnc(OCc3ccccc3)nc2n(CCC#N)c1=O -9.5%
Cc1cnc(CNc2ncnc3ccc(-c4ccccc4C#N)cc23)cn1 -9.52%
COC(=O)N1CCC2(CCN(C(=O)Nc3ccc(OC)cc3)CC2)CC1 -1.92%
COc1ccc(C(=O)N2CCC3(CC2)CCN(c2cccc(-c4ccccc4)c2)CC3)cc1 -29.7%
COc1ccc(Oc2ncc3ncc(=O)n(Cc4cccc(OC)c4)c3n2)cc1 -2.47%
COCC(=O)N1CCC2(CCN(Cc3cc(C(F)(F)F)cc(C(F)(F)F)c3)CC2)CC1 -3.35%
O=C(c1csnn1)N1CCC2(CCCN(c3ncccn3)C2)CC1 -3.85%
O=C(Nc1ccccc1)N1CCC2(CCNCC2)CC1 3.04%
COc1ccccc1CCn1c(=O)c(C)nc2cncnc21 -2.95%
N#Cc1ccc(CN2CC3(CCN(C(=O)c4csnn4)CC3)C2)cc1 1.27%
COc1ccc(Oc2ncc3nc(C)c(=O)n(C4CC4)c3n2)cc1 -6.44%
COCCn1c(=O)c(-c2ccc(OC)cc2)nc2cnc(Oc3ccc(OC)cc3)nc21 4.63%
COc1ccc(C(=O)N2CCC[C@@]3(CCN(C)C3)C2)cc1 -1.11%
N#Cc1cccc(NC(=O)N2CC[C@@]3(CCCN(C(=O)c4csnn4)C3)C2)c1 2.17%
COc1ccc(-n2c(=O)c(-c3ccc(F)cc3)nc3cnc(OC)nc32)cc1 5.89%
